Records with an inconclusive call do not appear. Active and inactive are the calls of the source. Unless noted, calls follow the shape of the dose curve; as a rule, active = well fitted curve in the direction sought with a large enough effect in the repeat runs; inconclusive = weak or mixed curves; inactive = no such curve, though single readings can be large; an effect the other way counts as inactive or inconclusive.
Assays:
[1] = qHTS assay for small molecule agonists of the p53 signaling pathway (AID 651631; calls by dose curve; also: nearly all actives have a fitted effect of over 15% in size)
Method in brief: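 Beta-lactamase reporter activity under p53 response elements was quantified in HCT-116 cells by FRET fluorescence, following 16 h incubation with test compounds at 37 °C and 2 h substrate development at room temperature.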

[2] = qHTS assay for small molecule agonists of the p53 signaling pathway - cell viability (AID 651633; calls by dose curve;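 also: p53RE-bla HCT reporter cells with a stable beta-lactamase p53 reporter; series mostly up to about 83 µM; nearly all actives have a fitted effect of over 30% in size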)
Method in brief: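 p53RE-bla cells, seeded at 4,000 per well and rested 5 h at 37 C/5% CO2, received compounds in DMSO for 16 h at 37 C. CellTiter-Glo was then added, and luminescence was read after 30 min at room temperature to gauge cytotoxicity.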

[3] = qHTS assay for small molecules that induce genotoxicity in human embryonic kidney cells expressing luciferase-tagged ATAD5 - cell viability (AID 651634; calls by dose curve; also: nearly all actives have a fitted effect of over 25% in size)
Method in brief: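 HEK293T cells carrying luciferase-tagged ATAD5, 2,000 cells/well, exposed to compound for 15.5 hr at 37C. Viability read as live-cell protease activity by CellTiter-Fluor fluorescence after 30 min at 37C.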

[4] = qHTS assay for small molecule disruptors of the mitochondrial membrane potential - cell viability (AID 720634; calls by dose curve;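 also: human HepG2 liver cancer cells; series mostly up to about 83 µM; nearly all actives have a fitted effect of over 20% in size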)
Method in brief: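 HepG2 cells, 2,000 per well, attached overnight, then treated 1 hr at 37 C, 5% CO2. Viability read as ATP by CellTiter-Glo luminescence after 30 min at room temperature. Read in the same wells as the m-MPI membrane-potential dye assay.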

[5] = qHTS assay to test for compound auto fluorescence at 590 nm (red) in HepG2 cells (AID 720674)
Method in brief: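 Compound auto-fluorescence is scored relative to Rose Bengal sodium, measured at 540/590 nm in live HepG2 cultures after 1 hr compound contact (37 C, 5% CO2).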

[6] = qHTS assay to test for compound auto fluorescence at 535 nm (green) in HepG2 cells (AID 720675)
[7] = qHTS assay to test for compound auto fluorescence at 460 nm (blue) in HEK293 cells (AID 720678)
Method in brief: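 Intrinsic compound fluorescence is recorded in live HEK293 cultures after overnight incubation at 37C, 5% CO2, using excitation 405 nm and emission 460 nm. Values are referenced to triamterene.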

[8] = qHTS assay to test for compound auto fluorescence at 535 nm (green) in HEK293 cells (AID 720680)
[9] = qHTS assay to test for compound auto fluorescence at 460 nm (blue) in HEK293 cell free culture (AID 720681)
Method in brief: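 Test compounds were pinned into cell-free culture medium (DMEM with 10% FBS) and fluorescence was read directly at Ex/Em 405/460 nm. Signals were expressed as fluorescence equivalents of triamterene, with DMSO vehicle as control.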

[10] = qHTS assay to test for compound auto fluorescence at 535 nm (green) in HEK293 cell free culture (AID 720682)
Method in brief: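 Each library compound, or DMSO control, is added by pintool to medium alone, comprising DMEM and 10% FBS. Emission at 535 nm following 485 nm excitation is quantified against fluorescein.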

[11] = qHTS assay to test for compound auto fluorescence at 590 nm (red) in HEK293 cell free culture (AID 720683)
Method in brief: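 Tox21 10K library compounds were pinned into cell-free DMEM with 10% FBS and fluorescence was read at excitation 540 nm. Activity is expressed as Rose Bengal sodium equivalency.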

[12] = qHTS assay to test for compound auto fluorescence at 590 nm (red) in HepG2 cell free culture (AID 720684)
Method in brief: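 Red fluorescence (540 nm excitation, 590 nm emission) was measured after compound transfer into cell-free MEM supplemented with 10% FBS. Values are equivalencies against Rose Bengal sodium.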

[13] = qHTS assay to test for compound auto fluorescence at 460 nm (blue) in HepG2 cell free culture (AID 720685)
Method in brief: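 Compound (23 nL) or DMSO pinned into cell-free MEM with 10% FBS; blue fluorescence read at 405/460 nm excitation/emission, expressed as auto-fluorescence equivalency to triamterene.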

[14] = qHTS assay to test for compound auto fluorescence at 535 nm (green) in HepG2 cell free culture (AID 720686)
[15] = qHTS assay to identify small molecule antagonists of the glucocorticoid receptor (GR) signaling pathway - cell viability counter screen (AID 720693); also: nearly all actives have a fitted effect of over 55% in size
[16] = qHTS assay for identifying genotoxic compounds that show differential cytotoxicity against isogenic chicken DT40 cell lines with known DNA damage response pathways - Rev3 mutant cell line (AID 743014); also: nearly all actives have a fitted effect of over 55% in size
[17] = qHTS assay for identifying genotoxic compounds that show differential cytotoxicity against isogenic chicken DT40 cell lines with known DNA damage response pathways - Rad54/Ku70 mutant cell line (AID 743015); also: nearly all actives have a fitted effect of over 60% in size
[18] = qHTS assay to identify small molecule antagonists of the androgen receptor (AR) signaling pathway - cell viability counter screen (AID 743033; also: nearly all actives have a fitted effect of over 45% in size)
[19] = qHTS assay to identify small molecule antagonists of the androgen receptor (AR) signaling pathway using the MDA cell line - cell viability counter screen (AID 743041; also: nearly all actives have a fitted effect of over 45% in size)
Method in brief: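 MDA-kb2 AR-luc human breast carcinoma cells (MMTV-luciferase, AR/GR responsive) were treated with compounds plus R1881 agonist for 16 h at 37 °C. Viability was read as CellTiter-Fluor fluorescence in the same wells as the reporter assay.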

[20] = biological target: Estrogen receptor (Homo sapiens) (UniProt P03372); test: qHTS assay to identify small molecule antagonists of the estrogen receptor alpha (ER-alpha) signaling pathway (AID 743069; active = well fitted curve in the direction sought with a large enough effect in the signal ratio in the repeat runs, not every such curve was filed as active; the % refers to the signal ratio)
Method in brief: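 HEK293 cells stably carrying an ER-alpha-UAS-bla beta-lactamase reporter were pre-cultured overnight in 2% charcoal-stripped FBS medium. Test compounds in DMSO were added together with 17beta-estradiol for 18 hr at 37C. Read-out was fluorescence after 2 hr with LiveBLAzer B/G FRET substrate at room temperature.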

[21] = qHTS assay to identify small molecule antagonists of the estrogen receptor alpha (ER-alpha) signaling pathway - cell viability counter screen (AID 743074; calls by dose curve; also: nearly all actives have a fitted effect of over 45% in size)
[22] = biological target: Estrogen receptor (Homo sapiens) (UniProt P03372); test: qHTS assay to identify small molecule agonists of the estrogen receptor alpha (ER-alpha) signaling pathway (AID 743075; calls by dose curve)
[23] = biological target: Estrogen receptor (Homo sapiens) (UniProt P03372); test: qHTS assay to identify small molecule agonists of the estrogen receptor alpha (ER-alpha) signaling pathway using the BG1 cell line (AID 743079); also: nearly all actives have a fitted effect of over 20% in size
[24] = qHTS assay to identify small molecule antagonists of the estrogen receptor alpha (ER-alpha) signaling pathway using the BG1 cell line (AID 743080; calls by dose curve;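 also: BG1 cells stimulated with 17beta-estradiol alongside compound; series mostly up to about 70 µM; nearly all actives have a fitted effect of over 25% in size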)
Method in brief: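 Readout is ONE-Glo luminescence, taken 30 min at room temperature after reagent addition, preceded by a CellTiter-Fluor viability read; BG1-Luc-4E2 cells had received compound and 17beta-estradiol for 21.5 h at 37 C.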

[25] = qHTS assay to identify small molecule antagonists of the estrogen receptor alpha (ER-alpha) signaling pathway using the BG1 cell line - cell viability counter screen (AID 743081);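 also: compound given together with 17beta-estradiol as the ER stimulus; series mostly up to about 70 µM; nearly all actives have a fitted effect of over 45% in size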
[26] = qHTS assay to identify aromatase inhibitors - cell viability counter screen (AID 743084);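 also: cells stimulated with testosterone during compound exposure; nearly all actives have a fitted effect of over 55% in size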
[27] = biological target: Aryl hydrocarbon receptor (Homo sapiens) (UniProt P35869); test: qHTS assay to identify small molecule that activate the aryl hydrocarbon receptor (AhR) signaling pathway (AID 743085);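 also: HG2L7.5c1 human HepG2 liver cells with stably integrated DRE-driven firefly reporter; series mostly up to about 70 µM; nearly all actives have a fitted effect of over 15% in size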
Method in brief: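 Stably transfected human liver carcinoma cells (HG2L7.5c1; 20 DRE-firefly luciferase) were incubated 5 h, dosed, and kept 24 h at 37C. Agonism was scored from increased luciferase luminescence.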

[28] = qHTS assay to identify small molecule that activate the aryl hydrocarbon receptor (AhR) signaling pathway - cell viability counter screen (AID 743086)
Method in brief: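 HepG2-AhR-luc (HG2L7.5c1) cells, 4000/well, were preincubated 5 h at 37C, exposed to compound in qHTS format for 24 hr at 37C, then given CellTiter-Fluor for 30 min; viability was read as fluorescence in the reporter wells.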

[29] = biological target: Peroxisome proliferator-activated receptor gamma (Homo sapiens) (UniProt P37231); test: qHTS assay to identify small molecule agonists of the peroxisome proliferator-activated receptor gamma (PPARg) signaling pathway (AID 743094; active = well fitted activation curve with a large enough effect in the signal ratio in the repeat runs, not every such curve was filed as active; the % refers to the signal ratio)
Method in brief: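 GeneBLAzer PPARg UAS-bla HEK293H cells were plated, rested 5 h, then exposed to compounds for 17 h at 37C. Beta-lactamase activity was read by LiveBLAzer B/G FRET substrate fluorescence after 1 h at room temperature.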

[30] = qHTS assay to identify small molecule antagonists of the estrogen related receptor (ERR) signaling pathway - cell viability counter screen (AID 1224818); also: series mostly up to about 46 µM
Method in brief: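 ERR cells, 2,000 per well, compound added after 6 h and incubated 17.5 h at 37 C. Viability read by CellTiter-Fluor fluorescence after a further 30 min at 37 C.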

[31] = qHTS assay to identify small molecule antagonists of the estrogen related receptor (ERR) signaling pathway (AID 1224819;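 also: luminescence from an ERR-driven luciferase reporter measured with One-Glo reagent; series mostly up to about 46 µM; nearly all actives have a fitted effect of over 50% in size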)
Method in brief: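 ERR reporter cell line (NTP) plated at 2,000 cells/well, settled 6 h at 37C/5% CO2, then exposed to LOPAC compounds for 18 h at 37C. One-Glo luciferase luminescence read after 30 min at room temperature.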

[32] = qHTS assay to identify small molecule agonists of the estrogen related receptor (ERR) signaling pathway (AID 1224820)
Method in brief: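 Quantitative HTS of the LOPAC library used NTP ERR reporter cells treated 18 h at 37 C. Signal is luminescence after One-Glo addition and a 30 min room-temperature incubation.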

[33] = system: estrogen-related receptor alpha (ERRalpha) with PGC-1alpha coactivator, human; test: qHTS assay to identify small molecule antagonists of the estrogen related receptor signaling pathway with the pleiotropic PPARgamma coactivator (PGC) (AID 1224821; calls by dose curve;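 also: series mostly up to about 46 µM; lower luminescence signal means antagonism of PGC/ERR signalling; nearly all actives have a fitted effect of over 50% in size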)
Method in brief: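 Quantitative HTS for antagonism: PGC/ERR cells received compounds after 6 h attachment and were incubated 18 h at 37 C, with luminescence (One-Glo) as the endpoint.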

[34] = qHTS assay to identify small molecule antagonists of the estrogen related receptor signaling pathway with the pleiotropic PPARgamma coactivator (PGC) cell viability counter screen (AID 1224822; also: series mostly up to about 46 µM)
Method in brief: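 PGC/ERR cells rested 6 h, then compound-treated 17.5 h at 37 C. CellTiter-Fluor added for 30 min at 37 C, viability measured by fluorescence intensity.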

[35] = qHTS assay to identify small molecule agonists of the estrogen related receptor signaling pathway with the pleiotropic PPARgamma coactivator (PGC) (AID 1224823)
Method in brief: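 Cell-based luciferase assay in the NTP-supplied PGC/ERR line, 2,000 cells/well; 18 h compound exposure at 37 C, luminescence after One-Glo.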

[36] = qHTS assay to identify small molecule phospholipidosis (PLD) inducers (AID 1259344; active = well fitted curve in the direction sought with a large enough effect; an effect the other way counts as inactive or inconclusive)
Method in brief: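 HepG2 cells on collagen I, attached 4 h at 37 C, were co-treated with compound and LipidTOX Red dye for 24 h at 37 C, then fixed with paraformaldehyde plus Hoechst 33342 and imaged by high-content microscopy for phospholipid accumulation.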

[37] = biological target: Nuclear receptor subfamily 1 group I member 2 (Homo sapiens) (UniProt O75469); test: CYP3A4 induction through human pregnane X receptor (PXR) by small molecules, qHTS assay (AID 1346984); also: nearly all actives have a fitted effect of over 40% in size
Method in brief: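 DPX-2 HepG2 cells carrying a PXR response element and CYP3A4-promoter luciferase construct, treated with compounds 24 hr at 37C. Then P450-Glo CYP3A4 Luciferin-IPA substrate (3uM final) for 3 hr at 37C, One-Glo added, luminescence read.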

[38] = biological target: Nuclear receptor subfamily 1 group I member 2 (Homo sapiens) (UniProt O75469); test: Human pregnane X receptor (PXR) activation by small molecules, qHTS assay (AID 1346985); also: nearly all actives have a fitted effect of over 40% in size
Method in brief: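 DPX-2 cells (HepG2 co-transfected with a PXR response element and a CYP3A4-promoter luciferase construct) were seeded at 2,000 per well, rested 5 hr at 37C, then exposed to DMSO-dissolved compounds for 24 hr. Activation was read as luciferase luminescence.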

Measured: Potency

Chain of Estrogen receptor (Homo sapiens) (P03372 whole entry, looked up): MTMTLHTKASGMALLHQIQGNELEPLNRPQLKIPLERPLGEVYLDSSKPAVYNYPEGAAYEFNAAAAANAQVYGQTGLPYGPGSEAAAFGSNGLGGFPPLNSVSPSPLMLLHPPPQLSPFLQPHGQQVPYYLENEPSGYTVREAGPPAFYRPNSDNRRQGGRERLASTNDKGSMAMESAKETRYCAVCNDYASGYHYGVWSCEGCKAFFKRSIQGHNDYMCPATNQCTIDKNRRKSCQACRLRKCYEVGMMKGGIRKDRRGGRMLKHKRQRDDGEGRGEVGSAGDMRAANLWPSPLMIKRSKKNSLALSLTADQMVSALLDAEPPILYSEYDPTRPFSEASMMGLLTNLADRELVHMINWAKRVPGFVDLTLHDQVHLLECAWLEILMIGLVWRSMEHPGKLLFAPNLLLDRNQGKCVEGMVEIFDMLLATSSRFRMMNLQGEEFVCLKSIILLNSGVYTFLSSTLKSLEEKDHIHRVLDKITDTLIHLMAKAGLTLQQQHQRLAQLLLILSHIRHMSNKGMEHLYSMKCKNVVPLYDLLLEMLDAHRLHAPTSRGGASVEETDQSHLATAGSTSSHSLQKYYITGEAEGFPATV
Chain of Aryl hydrocarbon receptor (Homo sapiens) (P35869 whole entry, looked up): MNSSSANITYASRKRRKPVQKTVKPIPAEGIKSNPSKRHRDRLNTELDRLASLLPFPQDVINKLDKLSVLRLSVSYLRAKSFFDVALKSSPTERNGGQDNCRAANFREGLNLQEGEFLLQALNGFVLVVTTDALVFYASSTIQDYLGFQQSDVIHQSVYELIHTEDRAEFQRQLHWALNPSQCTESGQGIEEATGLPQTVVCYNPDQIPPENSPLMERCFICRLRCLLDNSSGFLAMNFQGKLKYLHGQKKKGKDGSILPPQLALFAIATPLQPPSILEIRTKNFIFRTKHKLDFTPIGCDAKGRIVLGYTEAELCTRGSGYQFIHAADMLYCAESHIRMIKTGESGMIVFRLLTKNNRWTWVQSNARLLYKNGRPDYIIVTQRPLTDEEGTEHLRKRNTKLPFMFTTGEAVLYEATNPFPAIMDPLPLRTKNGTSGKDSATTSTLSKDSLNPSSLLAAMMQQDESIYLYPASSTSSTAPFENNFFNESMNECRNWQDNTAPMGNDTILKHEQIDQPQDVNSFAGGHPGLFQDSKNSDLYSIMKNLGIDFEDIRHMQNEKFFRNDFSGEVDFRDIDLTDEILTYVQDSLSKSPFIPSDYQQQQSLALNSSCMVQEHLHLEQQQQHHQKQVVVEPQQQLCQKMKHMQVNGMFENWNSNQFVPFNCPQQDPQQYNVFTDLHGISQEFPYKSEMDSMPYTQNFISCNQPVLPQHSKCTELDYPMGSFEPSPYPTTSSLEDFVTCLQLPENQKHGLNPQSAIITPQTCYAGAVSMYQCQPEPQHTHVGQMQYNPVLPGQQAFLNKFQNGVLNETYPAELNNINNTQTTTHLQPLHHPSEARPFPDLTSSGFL
Chain of Peroxisome proliferator-activated receptor gamma (Homo sapiens) (P37231 whole entry, looked up): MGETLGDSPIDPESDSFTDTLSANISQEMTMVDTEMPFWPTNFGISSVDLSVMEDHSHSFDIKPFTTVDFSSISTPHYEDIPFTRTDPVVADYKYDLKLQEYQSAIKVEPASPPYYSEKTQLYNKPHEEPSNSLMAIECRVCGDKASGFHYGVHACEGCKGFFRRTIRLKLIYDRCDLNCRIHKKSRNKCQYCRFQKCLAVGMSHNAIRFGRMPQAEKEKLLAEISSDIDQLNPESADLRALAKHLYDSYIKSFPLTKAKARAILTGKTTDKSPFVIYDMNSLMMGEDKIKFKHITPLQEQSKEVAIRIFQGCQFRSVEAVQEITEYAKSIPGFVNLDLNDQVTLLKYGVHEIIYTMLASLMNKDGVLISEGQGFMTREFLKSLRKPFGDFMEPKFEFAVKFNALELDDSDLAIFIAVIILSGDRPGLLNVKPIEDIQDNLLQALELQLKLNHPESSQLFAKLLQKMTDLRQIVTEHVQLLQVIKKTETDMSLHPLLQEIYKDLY

C[C@]12N[C@H](Cc3ccccc31)c1ccccc12
inactive: all assays above
